Experimental findings from PubChem BioAssay (EPA / NIEHS) are described below.

Values joined by “and” are separate entries in the source; they are usually repeats but may differ in a detail not shown here. Equal values may be shown once. More than one record can exist for a structure, and the calls need not agree. Active and inactive are the calls of the source. Rule for the calls: active = hit-call score of the fitted dose curve at least 0.9, where 1 is the maximum; inactive = score below 0.9.

Read-out in assay [1]: Vascular endothelial growth factor receptor 2 (Homo sapiens) (UniProt P35968)
As to the kind of experiment: BSK_4H_VEGFRII: BioMAP Diversity Plus: 4H Assay for Vascular endothelial growth factor receptor 2 (VEGFR2) Biomarker Activity (AID 2283031).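 For AC50: cell-surface VEGFR2 protein level quantified by ELISA.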 The following applies: primary human endothelial cells (HUVEC); actives raise or lower the signal. The method in brief:
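HUVEC (human primary), 4H system; 24 h post-dose; VEGFRII by ELISA; bidirectional curve fit vs DMSO baseline; gain or loss of signal scored.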

Read-out in assay [2]: Human Leukocyte Antigen - DR isotype (HLADR), HLA-DRA (gene 3122)
As to the kind of experiment: BSK_BE3C_HLADR: BioMAP Diversity Plus: BE3C Assay for Human Leukocyte Antigen - DR isotype (HLADR) Biomarker Activity (AID 2283032). The following applies: primary human bronchial epithelial cells; actives raise or lower the signal. The method in brief: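 Chemicals are dosed onto BE3C bronchial epithelial cultures of human origin and left 24 h. HLA-DR is then measured by ELISA, and the endpoint is fitted in both directions using DMSO as the activity baseline.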

Read-out in assay [3]: Vascular cell adhesion molecule 1 (VCAM1), VCAM1 (gene 7412)
Kind of assay: BSK_4H_VCAM1: BioMAP Diversity Plus: 4H Assay for Vascular cell adhesion molecule 1 (VCAM1) Biomarker Activity (AID 2283033).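 For outcome: cell-surface VCAM-1 protein measured by ELISA.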 The following applies: primary human endothelial cells (HUVEC); actives raise or lower the signal. The method in brief: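 Chemicals are added to primary human umbilical vein endothelial cells. After 24 h, VCAM-1 levels are measured by ELISA. Values come from bidirectional fitting referenced to DMSO.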

Read-out in assay [4]: Interferon-gamma inducible Protein 10 (IP10), CXCL10 (gene 3627)
Kind of assay: BSK_BE3C_IP10: BioMAP Diversity Plus: BE3C Assay for Interferon-gamma inducible Protein 10 (IP10) Biomarker Activity (AID 2283034). To be noted: primary human bronchial epithelial cells; actives raise or lower the signal. The method in brief: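 IP-10 quantified by ELISA serves as the endpoint. Cells: primary human bronchial epithelium, read 24 h after compound addition. Activity is derived by bidirectional fitting with DMSO as negative control.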

Read-out in assay [5]: Monokine induced gamma interferon (MIG), CXCL9 (gene 4283)
Kind of assay: BSK_BE3C_MIG: BioMAP Diversity Plus: BE3C Assay for Monokine induced gamma interferon (MIG) Biomarker Activity (AID 2283035). The following applies: primary human bronchial epithelial cells; actives raise or lower the signal. The method in brief:
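Dose cells (human primary bronchial epithelial), incubate 24 h, quantify MIG by ELISA, then fit concentration–response in both directions relative to DMSO control.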

Read-out in assay [6]: Transforming growth factor beta 1 (TGFb1), TGFB1 (gene 7040)
As to the kind of experiment: BSK_BE3C_TGFb1: BioMAP Diversity Plus: BE3C Assay for Transforming growth factor beta 1 (TGFb1) Biomarker Activity (AID 2283036;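 for outcome: TGF-b1 protein level measured by ELISA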). To be noted: primary human bronchial epithelial cells; actives raise or lower the signal. The method in brief: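 Bronchial epithelial primary cells are treated with test chemical, then TGF-b1 is quantified by ELISA after 24 hours. Values derive from bidirectional fitting against DMSO, with cytotoxicity checked by SRB staining in parallel cultures.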

Read-out in assay [7]: Plasminogen activator inhibitor-1 (PAI1), SERPINE1 (gene 5054)
Kind of assay: BSK_BE3C_PAI1: BioMAP Diversity Plus: BE3C Assay for Plasminogen activator inhibitor-1 (PAI1) Biomarker Activity (AID 2283037). The following applies: primary human bronchial epithelial cells; actives raise or lower the signal. The method in brief:
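Values derive from bidirectional fitting against DMSO baseline of PAI-1 levels, measured by ELISA in human bronchial epithelial cells 24 h after compound addition.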

Read-out in assay [8]: urokinase plasminogen activator (uPA), PLAU (gene 5328)
Kind of assay: BSK_BE3C_uPA: BioMAP Diversity Plus: BE3C Assay for urokinase plasminogen activator (uPA) Biomarker Activity (AID 2283038).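 For outcome: uPA protein level quantified by ELISA in cell cultures; uPA read one day after compound addition.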 To be noted: primary human bronchial epithelial cells; actives raise or lower the signal. The method in brief: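 ELISA read-out of uPA in human lung primary bronchial epithelial cultures, 24 h post-dosing. Gain or loss of signal fitted bidirectionally relative to DMSO baseline; cytotoxicity checked in parallel cultures via SRB total protein stain.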

Read-out in assay [9]: Urokinase-type plasminogen activator receptor (uPAR), PLAUR (gene 5329)
Kind of assay: BSK_BE3C_uPAR: BioMAP Diversity Plus: BE3C Assay for Urokinase-type plasminogen activator receptor (uPAR) Biomarker Activity (AID 2283039).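 For outcome: uPAR protein level measured by ELISA on the cells; cells exposed to compound for one day before measurement.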 To be noted: primary human bronchial epithelial cells; actives raise or lower the signal. The method in brief:
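Steps: dose human primary bronchial epithelial cells, incubate 24 h, measure uPAR by ELISA, then fit gain- or loss-of-signal response bidirectionally relative to DMSO.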

Read-out in assay [10]: Interleukin-6 (IL6), IL6 (gene 3569)
Kind of assay: BSK_CASM3C_IL6: BioMAP Diversity Plus: CASM3C Assay for Interleukin-6 (IL6) Biomarker Activity for (AID 2283040). To be noted: primary human coronary artery smooth muscle cells; actives raise or lower the signal.

Take `CCCCCCOC(=O)c1ccccc1C(=O)OCCCCCC`: the outcome in [1], in assay [2], in assay [3], in [4], in [5] and in assay [6] was inactive. Also, the outcome in assay [7], in assay [8], in [9] and in assay [10] was inactive.
As to `C1CC2OC2CC1C1CO1` (stereo unspecified), the result in [1], in assay [2], in assay [3], in assay [4], in assay [5] and in assay [6] was inactive. Moreover, the result in assay [7], in assay [8], in [9] and in [10] was inactive.
The term AC50 denotes the concentration giving half of the maximal activity seen. As to `CCC(=O)O[C@H]1CC[C@H]2[C@@H]3CCC4=CC(=O)CC[C@]4(C)[C@H]3CC[C@]12C`, the AC50 was 28 µM (active) in [1], 32.9 µM (active) in assay [2] and 37.4 µM (active) in assay [3]. The result in assay [4], in assay [5], in [6], in assay [7], in [8] and in [9] was inactive.
In the case of `O=C(O)C(F)(F)C(F)(F)C(F)(F)C(F)(F)C(F)(F)C(F)(F)C(F)(F)C(F)(F)F`, the outcome in [1], in assay [3] and in [10] was inactive. In addition, the AC50 in [2] was 29.7 µM (active) and 44.1 µM (active) and 45.2 µM (active); in assay [3], 41.7 µM (active); in assay [4] it was 27.7 µM (active) and 45.9 µM (active) and 43.7 µM (active); in [5], 32.7 µM (active) and 50.1 µM (active) and 52.7 µM (active); in [6], 26.2 µM (active); in assay [7], 32.3 µM (active) and 23.3 µM (active) and 40.2 µM (active). The AC50 in assay [8] is 37.2 µM (active) and 49.1 µM (active) and 30 µM (active); in [9] it was 35.1 µM (active) and 47.8 µM (active) and 48.6 µM (active).
For the compound `CO/C=C(/C(=O)OC)c1ccccc1COc1cccc(C(F)(F)F)n1`, the outcome in assay [1], in assay [2], in assay [5], in assay [6], in assay [7] and in [8] was inactive. Besides, the result in assay [9] was inactive. The results for the AC50 in assay [3], in assay [4] and in assay [10] were 4.02 µM (active), 3.97 µM (active) and 5.93 µM (active), respectively.
For `ClC1=C(Cl)[C@]2(Cl)[C@@H]3[C@@H](Cl)[C@H]4O[C@H]4[C@@H]3C1(Cl)C2(Cl)Cl`, the outcome in [1], in [2], in assay [3], in [4], in [5] and in [6] was inactive. In addition, the result in assay [7], in assay [8], in [9] and in assay [10] was inactive.
Take `C=CC(=O)NCNC(=O)C=C`: the result in assay [1], in assay [2], in [3], in assay [4], in [5] and in assay [6] was inactive. The result in assay [7], in assay [8], in assay [9] and in [10] was inactive.
Turning to `CN(C)c1nc(=O)n(C2CCCCC2)c(=O)n1C`, the outcome in [1], in assay [2], in assay [3], in assay [4], in assay [5] and in assay [6] was inactive. Further, the outcome in [7], in [8], in [9] and in assay [10] was inactive.
`Nc1ccc(-c2ccc(N)cc2)cc1`: the outcome in assay [1], in assay [2], in assay [3], in [4], in [5] and in [6] was inactive. The outcome in assay [7], in [8], in assay [9] and in [10] was inactive.
`Cc1cccc(C)c1N`: the outcome in [1], in assay [2], in assay [3], in [4], in [5] and in [6] was inactive. In addition, the result in [7], in [8], in [9] and in [10] was inactive.
For `CCNc1nc(NC(C)C)nc(SC)n1`, the outcome in assay [1], in [2], in [3], in [4], in [5] and in [6] was inactive. For the same compound, the outcome in [7], in [8], in assay [9] and in [10] was inactive.
In the case of `Cc1ccccc1[N+](=O)[O-]`, the result in [1], in [2], in assay [3], in assay [4], in assay [5] and in [6] was inactive. In addition, the result in [7], in assay [8], in assay [9] and in [10] was inactive.
As for `O=C(O)C(F)(F)C(F)(F)C(F)(F)C(F)(F)C(F)(F)C(F)(F)C(F)(F)C(F)(F)C(F)(F)F`, the AC50 in assay [1] is 43.2 µM (active) and 55.4 µM (active); in assay [2] it was 11.1 µM (active) and 9.13 µM (active) and 11.4 µM (active); in assay [3], 33.8 µM (active) and 46.9 µM (active) and 46 µM (active); in assay [4], 9.39 µM (active) and 8.59 µM (active) and 8.35 µM (active); in [5], 28.6 µM (active) and 26.9 µM (active) and 12.7 µM (active); in assay [6] it was 10 µM (active). Besides, the AC50 is 14.2 µM (active) and 14.4 µM (active) and 12.8 µM (active) in assay [7]; 16.1 µM (active) and 7.94 µM (active) in assay [8]; 30.8 µM (active) and 16.4 µM (active) and 14.7 µM (active) in [9]. Besides, the outcome in assay [1], in assay [8] and in assay [10] was inactive.
For `O=C(O)C(F)(F)C(F)(F)C(F)(F)C(F)(F)C(F)(F)F`, the result in [1], in [2], in [3], in [4], in assay [5] and in assay [6] was inactive. Also, the result in assay [7], in assay [8], in assay [9] and in assay [10] was inactive.
Regarding `O=S(=O)(O)C(F)(F)C(F)(F)C(F)(F)C(F)(F)C(F)(F)C(F)(F)F`, the result in assay [1], in [2], in assay [3], in assay [4], in assay [5] and in assay [6] was inactive. The result in assay [7], in assay [8], in [9] and in [10] was inactive.
Turning to `NS(=O)(=O)C(F)(F)C(F)(F)C(F)(F)C(F)(F)C(F)(F)C(F)(F)C(F)(F)C(F)(F)F`, the AC50 was 28.5 µM (active) and 30 µM (active) in [1]; 5.61 µM (active) and 37.8 µM (active) and 37.6 µM (active) in assay [2]; 32.1 µM (active) and 50.1 µM (active) and 46 µM (active) in assay [3]; 10.2 µM (active) and 27 µM (active) and 23.1 µM (active) in [4]; 58.2 µM (active) and 54.8 µM (active) in assay [5]; 10.5 µM (active) in assay [6]. Besides, the AC50 in [7] is 10.4 µM (active) and 17.1 µM (active) and 15.5 µM (active); in assay [8], 47.3 µM (active) and 55.1 µM (active); in assay [9], 51.1 µM (active) and 54.9 µM (active). Besides, the result in assay [1], in [5], in assay [8], in assay [9] and in assay [10] was inactive.
